Results as given in the supplement of paper PMC12494721.
Counter-ions that a name gives are not always drawn.

Experiments:
Settings in all cases: incubation time: 27 h, anaerobic, 37 °C;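 for the amine columns active = adjusted P below 0.05 in both replicates with a change the same way and a mean fold change under 0.8 or over 1.25; inactive = the rest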
[1] = test system: Clostridium sporogenes DSM 1664; assay: growth (OD595) fold change vs plate DMSO controls (fold change (ratio)); higher = more growth
Summary of the method: (§1)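 Growth is calculated as fold change against the median of the DMSO control wells on each plate. Readings at 595 nm from anaerobic mGAM cultures (96-well, 27 h, 37 °C) were blank-subtracted, background-corrected with 20 µM compound solutions in water, and converted to OD by a calibration factor of 5. Fold changes above 1.5 were recorded as NA, and results are means of 2 biological replicates.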

Escherichia coli IAI1 [2] = assay: as above
Summary of the method: as §1

[3] = test system: Klebsiella aerogenes DSM 30053; assay: as above
Summary of the method: as §1

[4] = test system: Ruminococcus gnavus DSM 108212; assay: as above
Summary of the method: as §1

[5] = test system: Klebsiella aerogenes DSM 30053; assay: fold change of Histamine concentration vs plate DMSO controls (fold change (ratio)); higher = more amine produced, active = hit call of the paper (significant change in both replicates, either direction)
Summary of the method: (§2)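 Anaerobic mGAM cultures of four gut bacterial strains were grown at 37 °C for 27 h in 80 µL wells, starting at OD 0.1 before 1:1 dilution. Compounds were at 20 µM final (sweeteners 50 µM). Whole cultures were extracted with cold acetonitrile/methanol containing 0.1% formic acid and centrifuged. Amines were quantified by LC–triple-quadrupole MS (dynamic MRM) against external calibration curves and drift-corrected within batch. Each value is the fold change versus plate DMSO controls, averaged over 2 biological replicates.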

[6] = test system: Clostridium sporogenes DSM 1664; assay: fold change of Tryptamine concentration vs plate DMSO controls (fold change (ratio)); higher = more amine produced, active = hit call of the paper (significant change in both replicates, either direction)
Summary of the method: as §2

[7] = test system: Ruminococcus gnavus DSM 108212; assay: as above
Summary of the method: as §2

Escherichia coli IAI1 [8] = assay: fold change of Putrescine concentration vs plate DMSO controls (fold change (ratio)); higher = more amine produced, active = hit call of the paper (significant change in both replicates, either direction)
Summary of the method: as §2

[9] = test system: Klebsiella aerogenes DSM 30053; assay: as above
Summary of the method: as §2

Escherichia coli IAI1 [10] = assay: fold change of Cadaverine concentration vs plate DMSO controls (fold change (ratio)); higher = more amine produced, active = hit call of the paper (significant change in both replicates, either direction)
Summary of the method: as §2

[11] = test system: Klebsiella aerogenes DSM 30053; assay: as above
Summary of the method: as §2

[12] = test system: Ruminococcus gnavus DSM 108212; assay: fold change of 2-Phenylethylamine concentration vs plate DMSO controls (fold change (ratio)); higher = more amine produced, active = hit call of the paper (significant change in both replicates, either direction)
Summary of the method: as §2

SMILES	growth [1]	growth (Escherichia coli IAI1 [2])	growth [3]	growth [4]	fold change of Histamine concentration [5]	fold change of Tryptamine concentration [6]	fold change of Tryptamine concentration [7]	fold change of Putrescine concentration (Escherichia coli IAI1 [8])	fold change of Putrescine concentration [9]	fold change of Cadaverine concentration (Escherichia coli IAI1 [10])	fold change of Cadaverine concentration [11]	fold change of 2-Phenylethylamine concentration [12]
CCOC(=O)OC(C)OC1=C(C(=O)Nc2ccccn2)N(C)S(=O)(=O)c2ccccc21 (stereo not given) [Ampiroxicam] (20 µM)	1.02	0.978	1.03	1.1	0.908 (inactive)	0.998 (inactive)	0.999 (inactive)	0.976 (inactive)	0.998 (inactive)	0.983 (inactive)	1.01 (inactive)	0.99 (inactive)
CCN(CC)CCOC(=O)C(c1ccccc1)C1CCCCC1 (stereo not given) [Drofenine hydrochloride] (20 µM)	0.967	0.977	1	0.939	1.03 (inactive)	0.99 (inactive)	0.866 (inactive)	1.06 (inactive)	1.01 (inactive)	1.04 (inactive)	0.992 (inactive)	0.921 (inactive)
NC[C@@H]1O[C@H](O[C@H]2[C@@H](O)[C@H](O[C@@H]3[C@@H](O)[C@H](N)C[C@H](N)[C@H]3O[C@H]3O[C@H](CN)[C@@H](O)[C@H](O)[C@H]3N)O[C@@H]2CO)[C@H](N)[C@@H](O)[C@@H]1O [Neomycin sulfate] (20 µM)	0.902	0.997	1.02	0.938	0.893 (inactive)	1.16 (inactive)	1.08 (inactive)	0.954 (inactive)	0.966 (inactive)	0.897 (inactive)	1.02 (inactive)	1.11 (inactive)
CC(=O)N[C@H]1[C@H]([C@H](O)[C@H](O)CO)OC(C(=O)O)=C[C@@H]1NC(=N)N [Zanamivir] (20 µM)	0.953	1.02	0.977	0.992	1.01 (inactive)	1 (inactive)	1.06 (inactive)	0.946 (inactive)	0.962 (inactive)	0.886 (inactive)	0.991 (inactive)	1.09 (inactive)
O=C(NCCN1CCOCC1)c1ccc(Cl)cc1 [Moclobemide] (20 µM)	1.03	0.993	0.971	1.21	1.06 (inactive)	1.04 (inactive)	1.03 (inactive)	1 (inactive)	1.01 (inactive)	1.01 (inactive)	0.987 (inactive)	1.03 (inactive)
NC(=O)c1ncn([C@@H]2O[C@H](CO)[C@@H](O)[C@H]2O)c1O [Mizoribine] (20 µM)	0.99	1.06	1.06	1	0.951 (inactive)	1.02 (inactive)	1.01 (inactive)	1.02 (inactive)	1.02 (inactive)	0.997 (inactive)	1.01 (inactive)	0.982 (inactive)
C[C@@H]1C[C@H]2[C@@H]3C[C@H](F)C4=CC(=O)C=C[C@]4(C)[C@@]3(Cl)[C@@H](O)C[C@]2(C)[C@H]1C(=O)COC(=O)C(C)(C)C [Clocortolone pivalate] (20 µM)	1.06	1.03	1.04	0.992	1.04 (inactive)	1.04 (inactive)	1.08 (inactive)	1.02 (inactive)	0.999 (inactive)	1.01 (inactive)	0.997 (inactive)	1.17 (inactive)
NS(=O)(=O)c1cc(C(=O)NN2C[C@@H]3[C@H]4CC[C@H](C4)[C@@H]3C2)ccc1Cl [Tripamide] (20 µM)	0.981	1.01	0.978	1.08	1.01 (inactive)	1.03 (inactive)	1.06 (inactive)	0.995 (inactive)	0.981 (inactive)	0.928 (inactive)	0.998 (inactive)	1.05 (inactive)
Nc1c2ccccc2nc2ccccc12 [Aminacrine] (20 µM)	0.903	1.11	0.922	1.45	1.07 (inactive)	0.923 (inactive)	0.911 (inactive)	1.15 (inactive)	0.952 (inactive)	1.29 (active)	0.964 (inactive)	0.947 (inactive)
Cc1nc(=O)c2cc(CN(C)c3ccc(C(=O)N[C@@H](CCC(=O)O)C(=O)O)s3)ccc2[nH]1 [Raltitrexed] (20 µM)	1.11	1	1.02	1.21	1 (inactive)	1.17 (inactive)	1.06 (inactive)	0.924 (inactive)	0.968 (inactive)	0.943 (inactive)	1.05 (inactive)	1.06 (inactive)
CC[N+](CC)(CC)CCC(O)(c1ccccc1)C1CCCCC1 (stereo not given) [Tridihexethyl chloride] (20 µM)	0.911	1	1.01	1.16	0.955 (inactive)	1.17 (inactive)	1.06 (inactive)	0.812 (inactive)	0.975 (inactive)	0.857 (inactive)	1.02 (inactive)	1.03 (inactive)
CCOC(=O)[C@H](CCc1ccccc1)N[C@@H](C)C(=O)N1C(=O)N(C)C[C@H]1C(=O)O [Imidapril hydrochloride] (20 µM)	1.19	1.05	1.05	1.2	0.963 (inactive)	0.931 (inactive)	1.03 (inactive)	1.05 (inactive)	0.997 (inactive)	1.01 (inactive)	0.989 (inactive)	1.05 (inactive)
Nc1nc2c(ncn2COC(CO)CO)c(=O)[nH]1 [Ganciclovir] (20 µM)	0.925	0.989	0.946	1.07	1.04 (inactive)	1.06 (inactive)	0.974 (inactive)	1.02 (inactive)	1.02 (inactive)	1.03 (inactive)	0.999 (inactive)	0.954 (inactive)
CCOC(N)=O [Urethane] (20 µM)	0.952	1.05	1.04	1.08	1.03 (inactive)	0.944 (inactive)	0.961 (inactive)	1.02 (inactive)	1.05 (inactive)	1.03 (inactive)	1.03 (inactive)	0.926 (inactive)
CC(C)NCC(O)COc1ccc(COCCOC(C)C)cc1 (stereo not given) [Bisoprolol hemifumarate] (20 µM)	1.1	0.975	0.97	0.79	0.965 (inactive)	1.2 (inactive)	1.09 (inactive)	1 (inactive)	0.846 (inactive)	0.99 (inactive)	1.13 (inactive)	1.09 (inactive)
CCCCNc1ccc(C(=O)OCCN(C)C)cc1 [Tetracaine hydrochloride] (20 µM)	1.06	1.02	0.968	0.907	1.08 (inactive)	1.04 (inactive)	1.07 (inactive)	0.956 (inactive)	1.04 (inactive)	0.983 (inactive)	0.991 (inactive)	1.05 (inactive)
CC[C@H]1OC(=O)[C@H](C)[C@@H](O[C@H]2C[C@@](C)(OC)[C@@H](O)[C@H](C)O2)[C@H](C)[C@@H](O[C@@H]2O[C@H](C)C[C@H](N(C)C)[C@H]2O)[C@](C)(O)C[C@@H](C)C(=O)[C@H](C)[C@@H](O)[C@]1(C)O [Erythromycin] (20 µM)	0.0078	0.762	1.16	0.129	0.3 (inactive)	0.0554 (active)	0.144 (active)	0.459 (inactive)	0.936 (inactive)	0.942 (inactive)	1.07 (inactive)	0.137 (active)
CCC[C@H](N[C@@H](C)C(=O)N1[C@H](C(=O)O)C[C@@H]2CCCC[C@@H]21)C(=O)OCC [Perindopril] (20 µM)	0.997	1	1.05	1.21	0.997 (inactive)	0.965 (inactive)	1.02 (inactive)	0.914 (inactive)	1.03 (inactive)	0.993 (inactive)	1.01 (inactive)	0.995 (inactive)
CCOC(=O)c1ccc(N)cc1 [Benzocaine] (20 µM)	1.09	1.03	1.08	1.02	0.954 (inactive)	1.1 (inactive)	1.06 (inactive)	0.92 (inactive)	0.969 (inactive)	1 (inactive)	1.01 (inactive)	1.1 (inactive)
Cc1c(C(=O)NN2CCCCC2)nn(-c2ccc(Cl)cc2Cl)c1-c1ccc(Cl)cc1 [Rimonabant] (20 µM)	0.981	0.979	1	1.04	1.03 (inactive)	0.906 (inactive)	0.897 (inactive)	1.01 (inactive)	1.02 (inactive)	1.04 (inactive)	0.998 (inactive)	0.841 (inactive)
COc1nc(N)nc2c1ncn2[C@@H]1O[C@H](CO)[C@@H](O)[C@@H]1O [Nelarabine] (20 µM)	1.13	0.973	0.999	0.914	1.08 (inactive)	0.945 (inactive)	1.03 (inactive)	1.01 (inactive)	1.01 (inactive)	0.989 (inactive)	0.978 (inactive)	1.03 (inactive)
CN(C/C=C/C#CC(C)(C)C)Cc1cccc2ccccc12 [Terbinafine] (20 µM)	1.03	1.2	0.972	0.896	1.07 (inactive)	1.01 (inactive)	0.97 (inactive)	1.21 (inactive)	1.01 (inactive)	0.987 (inactive)	0.989 (inactive)	1.02 (inactive)
O=C(Cn1cnnn1)N[C@@H]1C(=O)N2C(C(=O)O)=C(CSc3nncs3)CS[C@H]12 [Ceftezole] (20 µM)	0	0.855	1.05	0.188	0.895 (inactive)	0.0131 (active)	0.114 (active)	0.749 (inactive)	0.967 (inactive)	1.61 (inactive)	1.04 (inactive)	0.105 (active)
CCOC(=O)[C@H](CCc1ccccc1)N[C@H]1CCc2ccccc2N(CC(=O)O)C1=O [Benazepril hydrochloride] (20 µM)	1.03	1	1	1.02	1 (inactive)	1.06 (inactive)	1.02 (inactive)	0.997 (inactive)	0.981 (inactive)	0.989 (inactive)	1.02 (inactive)	1.01 (inactive)
Clc1ccc(CSC(Cn2ccnc2)c2ccc(Cl)cc2Cl)cc1 (stereo not given) [Sulconazole nitrate] (20 µM)	0.862	1.05	0.995	0.423	0.872 (inactive)	1 (inactive)	0.434 (active)	0.922 (inactive)	0.96 (inactive)	0.499 (inactive)	1.01 (inactive)	0.667 (active)
